Data from PubChem BioAssay (NCI).
About 83,000 compounds went through this panel and 20% of them were active in at least one assay; those are over-represented in the sample as a whole.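 Single-dose data. Exposure time 48 hours. Values below 10 considered active.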 Active and inactive are the calls of the source.

Test system: NCI-H23 lung
Experiment: NCI-60 one-dose screen, 48 h (100 = growth as untreated, 0 = no growth, -100 = all killed)
Conditions: 10 µM

SMILES	growth
CN(C)CCOc1nc2ccccc2c2c1-c1ccc(Cl)cc1C2=O	-43.9% (active)
CCOC(=O)C(CSC(c1ccccc1)(c1ccccc1)c1ccccc1)NC(=O)C(CSC(c1ccccc1)(c1ccccc1)c1ccccc1)NC(c1ccccc1)(c1ccccc1)c1ccccc1 (stereo not drawn)	116% (inactive)
O=C1OCC2=C1C(c1cccc(Cl)c1)c1cc3c(cc1N2CCO)CCC3 (stereo not drawn)	8.79% (active)
O=C(Nc1ccc(Cl)cc1)N1NC(c2ccc(Cl)cc2)C=C1c1ccccc1 (stereo not drawn)	104% (inactive)
S=c1[nH]ccn1-c1c(Cl)cccc1Cl	100% (inactive)
Cc1ccc(NC(=O)CSc2nc3ccccc3c(=O)n2CCc2ccccc2)c(C(=O)O)c1	101% (inactive)
O=S(=O)(NCCCNc1nccc(-c2c(-c3ccc(F)cc3)nc3sccn23)n1)c1ccc(F)cc1	56.2% (inactive)
CCn1cc(C(=O)O)c(=O)c2cnc(N3CCCC3)nc21	105% (inactive)
O=c1c2ccccc2nc(SCCN2CCCCC2)n1CCc1ccccc1	77.5% (inactive)
COc1cc2cc3c(nc2cc1OC)CCN3Cc1ccc(NC(=O)c2ccc(Cl)c(C(F)(F)F)c2)cc1	99.7% (inactive)
CN(C)C(=S)N/N=C\C=N/NC(=S)N(C)C	62.6% (inactive)
COc1cc(Cl)cc(-c2nn(-c3cccc(NC(=O)c4ccc(Cl)c(Cl)c4)c3)cc2-c2ccncc2)c1	75.3% (inactive)
CCCCCCCCCCCCCCCC(=O)OC1[C@@H](OC(=O)CCCCCCCCCCCCCCC)[C@@H](C(=O)N[C@@H](CCCCN)C(=O)OC)O[C@H]1n1cnc2c(=O)[nH]c(NC(=O)C(C)C)nc21 (stereo partly drawn)	97.8% (inactive)
CSc1nn(-c2ccccc2)c2ncnc(Oc3ccccc3)c12	101% (inactive)
COc1ccc(/C=C/C(=O)Nc2ccc(-c3nc4ccc(OC)cc4s3)cc2)cc1	94.7% (inactive)
O=C(/C=C/c1cc2ccccc2[nH]c1=O)c1ccc2c(c1)OCO2	98.5% (inactive)
COc1ccc(N2C(=O)C3c4[nH]c5ccc(OCc6ccccc6)cc5c4C4CCC(C(C)C)CC4C3C2=O)cc1 (stereo not drawn)	104% (inactive)
COc1cc(C(=C2O[C@@H]([C@H]3COC(C)(C)O3)[C@H]3OC(C)(C)O[C@@H]23)c2cc(OC)c(OC)c(OC)c2)cc(OC)c1OC	95.2% (inactive)
COc1ccccc1/C=C/C(=O)c1ccccc1	84.7% (inactive)
COc1ccc(C2=Nc3c(C)nn(-c4ccccc4)c3NC(c3ccc(Oc4ccnc5cc(Cl)ccc45)c(OC)c3)C2)cc1 (stereo not drawn)	77.8% (inactive)

SMILES	growth
NC(=O)SCC(=O)Nc1ccc(S(N)(=O)=O)cc1	106% (inactive)
c1ccc([I+]c2ccccc2)cc1	55.6% (inactive)
CCN1CCCC1CNC(=O)c1ncc(-c2ccc(C(F)(F)F)cc2)c(NC2CCCCCC2)n1 (stereo not drawn)	92.5% (inactive)
Cc1ccc(N=Nc2c(N)nc(N)[nH]c2=O)cc1C	101% (inactive)
COc1ccc(/C=C2/CN(C(=O)c3ccc(C)cc3)C/C(=C\c3ccc(OC)cc3)C2=O)cc1	87.6% (inactive)
COc1cc(-c2cc(/C=C3\C(=O)Nc4cc(Cl)ccc43)[nH]n2)cc(OC)c1OC	69.7% (inactive)
O=C(Nc1cccc(-n2cc(-c3ccncc3)c(-c3ccc(O)c(Cl)c3)n2)c1)c1ccc(N2CCOCC2)c(C(F)(F)F)c1	42.2% (inactive)
COc1ccccc1CNCCCN1C(=O)c2ccc3c4c(ccc(c24)C1=O)C(=O)N(CCCN)C3=O	-34.7% (active)
N=c1c2c(-c3ccccc3)c(-c3ccccc3)n(Cc3ccccc3)c2ncn1CCCO	45.7% (inactive)
CCCC(F)C(=O)O (stereo not drawn)	105% (inactive)
O=C(N/N=C\c1cc(Cl)ccc1[N+](=O)[O-])c1ccco1	98.2% (inactive)
COC(=O)c1ccc(=O)oc1	93% (inactive)
Oc1[nH]c2ccc(Cl)cc2c1/C=c1/ccc2c(c1)N=C(c1cc(F)cc(F)c1)N=2	64% (inactive)
CN(Cc1ccccc1)Cc1ccc([N+](=O)[O-])cc1I	107% (inactive)
O=C(CCCCC(=O)Nc1ccc2c(c1)/C(=C/c1ccc[nH]1)C(=O)N2)NO	106% (inactive)
O=C1/C(=C/c2ccc(Cl)cc2)SC(=Nc2ccc(Cl)cc2)N1Cc1nc2ccccc2[nH]1	78.7% (inactive)
O=C(C[P+](c1ccccc1)(c1ccccc1)c1ccccc1)C[P+](c1ccccc1)(c1ccccc1)c1ccccc1	-14.5% (active)
N=C(N)c1ccc(-c2ccc(-c3ccccc3)o2)nc1	101% (inactive)
COc1cc(/C=C2\CCCC3=C2N=C2SC=NN2C3c2cc(OC)c(OC)c(OC)c2)cc(OC)c1OC (stereo not drawn)	28.9% (inactive)

Test system: NCI-H226 lung
Experiment: as above
Conditions: 10 µM

SMILES	growth
CN(C)CCOc1nc2ccccc2c2c1-c1ccc(Cl)cc1C2=O	3.47% (active)
CCOC(=O)C(CSC(c1ccccc1)(c1ccccc1)c1ccccc1)NC(=O)C(CSC(c1ccccc1)(c1ccccc1)c1ccccc1)NC(c1ccccc1)(c1ccccc1)c1ccccc1 (stereo not drawn)	93.5% (inactive)
O=C1OCC2=C1C(c1cccc(Cl)c1)c1cc3c(cc1N2CCO)CCC3 (stereo not drawn)	-18.1% (active)
O=C(Nc1ccc(Cl)cc1)N1NC(c2ccc(Cl)cc2)C=C1c1ccccc1 (stereo not drawn)	109% (inactive)
S=c1[nH]ccn1-c1c(Cl)cccc1Cl	98.6% (inactive)
Cc1ccc(NC(=O)CSc2nc3ccccc3c(=O)n2CCc2ccccc2)c(C(=O)O)c1	101% (inactive)
O=S(=O)(NCCCNc1nccc(-c2c(-c3ccc(F)cc3)nc3sccn23)n1)c1ccc(F)cc1	40% (inactive)
CCn1cc(C(=O)O)c(=O)c2cnc(N3CCCC3)nc21	94.5% (inactive)
O=c1c2ccccc2nc(SCCN2CCCCC2)n1CCc1ccccc1	101% (inactive)
COc1cc2cc3c(nc2cc1OC)CCN3Cc1ccc(NC(=O)c2ccc(Cl)c(C(F)(F)F)c2)cc1	71.2% (inactive)
CN(C)C(=S)N/N=C\C=N/NC(=S)N(C)C	76.9% (inactive)
COc1cc(Cl)cc(-c2nn(-c3cccc(NC(=O)c4ccc(Cl)c(Cl)c4)c3)cc2-c2ccncc2)c1	66.3% (inactive)
CCCCCCCCCCCCCCCC(=O)OC1[C@@H](OC(=O)CCCCCCCCCCCCCCC)[C@@H](C(=O)N[C@@H](CCCCN)C(=O)OC)O[C@H]1n1cnc2c(=O)[nH]c(NC(=O)C(C)C)nc21 (stereo partly drawn)	102% (inactive)
CSc1nn(-c2ccccc2)c2ncnc(Oc3ccccc3)c12	90.6% (inactive)
COc1ccc(/C=C/C(=O)Nc2ccc(-c3nc4ccc(OC)cc4s3)cc2)cc1	99.9% (inactive)
O=C(/C=C/c1cc2ccccc2[nH]c1=O)c1ccc2c(c1)OCO2	114% (inactive)
COc1ccc(N2C(=O)C3c4[nH]c5ccc(OCc6ccccc6)cc5c4C4CCC(C(C)C)CC4C3C2=O)cc1 (stereo not drawn)	104% (inactive)
COc1cc(C(=C2O[C@@H]([C@H]3COC(C)(C)O3)[C@H]3OC(C)(C)O[C@@H]23)c2cc(OC)c(OC)c(OC)c2)cc(OC)c1OC	94.4% (inactive)
COc1ccccc1/C=C/C(=O)c1ccccc1	85% (inactive)
COc1ccc(C2=Nc3c(C)nn(-c4ccccc4)c3NC(c3ccc(Oc4ccnc5cc(Cl)ccc45)c(OC)c3)C2)cc1 (stereo not drawn)	74.3% (inactive)

SMILES	growth
NC(=O)SCC(=O)Nc1ccc(S(N)(=O)=O)cc1	93% (inactive)
c1ccc([I+]c2ccccc2)cc1	65.5% (inactive)
CCN1CCCC1CNC(=O)c1ncc(-c2ccc(C(F)(F)F)cc2)c(NC2CCCCCC2)n1 (stereo not drawn)	86% (inactive)
Cc1ccc(N=Nc2c(N)nc(N)[nH]c2=O)cc1C	93.5% (inactive)
COc1ccc(/C=C2/CN(C(=O)c3ccc(C)cc3)C/C(=C\c3ccc(OC)cc3)C2=O)cc1	82.1% (inactive)
COc1cc(-c2cc(/C=C3\C(=O)Nc4cc(Cl)ccc43)[nH]n2)cc(OC)c1OC	50.4% (inactive)
O=C(Nc1cccc(-n2cc(-c3ccncc3)c(-c3ccc(O)c(Cl)c3)n2)c1)c1ccc(N2CCOCC2)c(C(F)(F)F)c1	85.8% (inactive)
COc1ccccc1CNCCCN1C(=O)c2ccc3c4c(ccc(c24)C1=O)C(=O)N(CCCN)C3=O	47.3% (inactive)
N=c1c2c(-c3ccccc3)c(-c3ccccc3)n(Cc3ccccc3)c2ncn1CCCO	46.1% (inactive)
CCCC(F)C(=O)O (stereo not drawn)	114% (inactive)
O=C(N/N=C\c1cc(Cl)ccc1[N+](=O)[O-])c1ccco1	105% (inactive)
COC(=O)c1ccc(=O)oc1	101% (inactive)
Oc1[nH]c2ccc(Cl)cc2c1/C=c1/ccc2c(c1)N=C(c1cc(F)cc(F)c1)N=2	86.1% (inactive)
CN(Cc1ccccc1)Cc1ccc([N+](=O)[O-])cc1I	94.5% (inactive)
O=C(CCCCC(=O)Nc1ccc2c(c1)/C(=C/c1ccc[nH]1)C(=O)N2)NO	91.1% (inactive)
O=C1/C(=C/c2ccc(Cl)cc2)SC(=Nc2ccc(Cl)cc2)N1Cc1nc2ccccc2[nH]1	81.5% (inactive)
O=C(C[P+](c1ccccc1)(c1ccccc1)c1ccccc1)C[P+](c1ccccc1)(c1ccccc1)c1ccccc1	-71.8% (active)
N=C(N)c1ccc(-c2ccc(-c3ccccc3)o2)nc1	90.4% (inactive)
COc1cc(/C=C2\CCCC3=C2N=C2SC=NN2C3c2cc(OC)c(OC)c(OC)c2)cc(OC)c1OC (stereo not drawn)	13.6% (inactive)
